Assay results: PubChem BioAssay (NCATS)
Records with an inconclusive call do not appear. The source made the active and inactive calls. The call rests on the fitted dose curve; in most records, active means well fitted curve in the direction sought with a large enough effect; inconclusive means small, poorly fitted or top-dose-only effect, or another doubt; inactive means no such curve, though single readings can be large; an effect the other way counts as inactive or inconclusive.

Legend:
CRL-7250 = normal cell line; assay: Cytotoxic Profiling of Annotated Libraries Using Quantitative High-Throughput Screening (AID 1296008); conditions: Five cell lines viability, CellTiter-Glo ATP luminescence, 48-72 h; max response: stronger effect = lower value; further: nearly all actives have a fitted effect of over 60% in size; on max response: on the % scale 0 is the no-effect control and ±100 the full control effect
Outline: (§1)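 Compounds were pin-transferred onto cells and incubated 48 or 72 hr at 37 degree Celsius, 95% humidity. CellTiter-Glo was added, plates sat 10 min at room temperature, then ATP-coupled luminescence was imaged as the viability read-out.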

HaCat [1] = assay: as above; conditions: Five cell lines viability, CellTiter-Glo ATP luminescence, 48-72 h; max response: stronger effect = lower value
Outline: as §1

KB-3-1 = assay: as above; conditions: Five cell lines viability, CellTiter-Glo ATP luminescence, 48-72 h; max response: stronger effect = lower value
Outline: as §1

NIH3T3 [2] = assay: as above; conditions: Five cell lines viability, CellTiter-Glo ATP luminescence, 48-72 h; max response: stronger effect = lower value
Outline: as §1

HACAT [3] = assay: qHTS assay to identify novel small-molecules to repurpose for Merkel cell carcinoma treatment (AID 1296009); conditions: MCC and control cell lines, CellTiter-Glo viability, 72 h; at 44.8 µM (top of the series) unless noted; further: nearly all actives have a fitted effect of over 60% in size
Outline: (§2)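 qHTS format: cells treated with library compounds in DMSO across 8 (NPC) or 11 (MIPE) concentrations. Readout after 72 hr at 37 degree celsius was CellTiter-Glo luminescence.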

C33A = assay: Primary qHTS to identify gynecologic anti-cancer compounds using libraries of approved drugs and bioactive compounds (AID 1345084); conditions: Gynecologic cancer cell panel viability, ATPlite luminescence, 48 h; series mostly up to 57.5 µM; further: on the % scale 0 is the no-effect control and ±100 the full control effect; nearly all actives have a fitted effect of over 55% in size
Outline: (§3)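 Five-point cytotoxicity, 48 h drug exposure at 37 C, 5% CO2, on cells seeded 16 h beforehand. ATP content read by ATPlite luminescence.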

CAOV3 = assay: as above; conditions: Gynecologic cancer cell panel viability, ATPlite luminescence, 48 h; series mostly up to 57.5 µM
Outline: as §3

CASKI = assay: as above; conditions: Gynecologic cancer cell panel viability, ATPlite luminescence, 48 h; series mostly up to 57.5 µM
Outline: as §3

Es-2 = assay: as above; conditions: Gynecologic cancer cell panel viability, ATPlite luminescence, 48 h; series mostly up to 57.5 µM
Outline: as §3

HeLa = assay: as above; conditions: Gynecologic cancer cell panel viability, ATPlite luminescence, 48 h; series mostly up to 57.5 µM
Outline: as §3

Hek293T = assay: as above; conditions: Gynecologic cancer cell panel viability, ATPlite luminescence, 48 h, control line for the selectivity index; series mostly up to 57.5 µM
Outline: as §3

JEG-3 = assay: as above; conditions: Gynecologic cancer cell panel viability, ATPlite luminescence, 48 h; series mostly up to 57.5 µM
Outline: as §3

OV90 = assay: as above; conditions: Gynecologic cancer cell panel viability, ATPlite luminescence, 48 h; series mostly up to 57.5 µM
Outline: as §3

PA-1 = assay: as above; conditions: Gynecologic cancer cell panel viability, ATPlite luminescence, 48 h; series mostly up to 57.5 µM
Outline: as §3

NIH3T3 [4] = assay: qHTS assay to identify novel small-molecules to repurpose for Merkel cell carcinoma treatment (AID 1296009); conditions: MCC and control cell lines, CellTiter-Glo viability, 72 h; at 44.8 µM (top of the series) unless noted; further: nearly all actives have a fitted effect of over 60% in size
Outline: as §2

CC1(C)CC=C(C#Cc2ccccc2)c2cc(/C=C/c3ccc(C(=O)O)cc3)ccc21
inactive: max response (CRL-7250) -4.79% | outcome (HaCat [1]) | max response (KB-3-1) 3.78% | max response (NIH3T3 [2]) -4.98% | outcome (HACAT [3]) | Potency (C33A) | Potency (CAOV3) | outcome (CASKI) | Potency (Es-2) | Potency (HeLa) | Potency (Hek293T) | Potency (JEG-3) | Potency (OV90) | Potency (PA-1)

C[C@@H]1O[C@@H](OC(=O)Cc2ccccc2)[C@H](O)[C@H](O)[C@H]1O
inactive: max response (CRL-7250) 2.73% | outcome (HaCat [1]) | max response (KB-3-1) 6.7% | outcome (NIH3T3 [2]) | outcome (HACAT [3]) | outcome (NIH3T3 [4]) | Potency (C33A) | outcome (CASKI) | Potency (Es-2) | Potency (HeLa) | Potency (Hek293T) | Potency (JEG-3) | Potency (OV90) | Potency (PA-1)

CC1CCC2(C(=O)O)CCC3(C)C(=CCC4C5(C)CCC(O)C(C)(C(=O)O)C5CCC43C)C2C1(C)O (configuration not stated)
inactive: max response (CRL-7250) -10.9% | outcome (HaCat [1]) | max response (KB-3-1) 3.72% | outcome (NIH3T3 [2]) | outcome (HACAT [3]) inactive [at 17.4 µM] | outcome (NIH3T3 [4]) inactive [at 17.4 µM] | Potency (C33A) | Potency (CAOV3) | outcome (CASKI) | Potency (Es-2) | Potency (HeLa) | Potency (Hek293T) | Potency (JEG-3) | Potency (OV90) | Potency (PA-1)

COC(=O)C1=CO[C@@H](O[C@@H]2O[C@H](CO)[C@@H](O)[C@H](O)[C@H]2O)[C@@H]2[C@@H](C)[C@@H](O)C(O)[C@H]12 (some centres not stated)
inactive: max response (CRL-7250) -0.07% | outcome (HaCat [1]) | outcome (KB-3-1) | outcome (NIH3T3 [2]) | outcome (HACAT [3]) inactive [at 17.4 µM] | outcome (NIH3T3 [4]) inactive [at 17.4 µM] | Potency (C33A) | Potency (CAOV3) | outcome (CASKI) | Potency (Es-2) | Potency (HeLa) | Potency (Hek293T) | Potency (JEG-3) | Potency (OV90) | Potency (PA-1)

CC1=CC2=C(C)C(=O)[C@](C)(O)[C@H](O)C2=CO1
inactive: max response (CRL-7250) -8.59% | outcome (HaCat [1]) | max response (KB-3-1) 6.84% | max response (NIH3T3 [2]) -3.34% | outcome (HACAT [3]) | Potency (C33A) | Potency (CAOV3) | outcome (CASKI) | Potency (Es-2) | Potency (HeLa) | Potency (Hek293T) | Potency (JEG-3) | Potency (OV90) | Potency (PA-1)

CSC(=O)OCC1=C[C@@H]2OC(=O)C3=CO[C@@H](O[C@@H]4O[C@H](CO)[C@@H](O)[C@H](O)[C@H]4O)[C@H]1[C@@H]32
inactive: max response (CRL-7250) -1.2% | outcome (HaCat [1]) | outcome (KB-3-1) | max response (NIH3T3 [2]) 1.53% | outcome (HACAT [3]) inactive [at 17.4 µM] | Potency (C33A) | Potency (CAOV3) | outcome (CASKI) | Potency (Es-2) | Potency (HeLa) | Potency (Hek293T) | Potency (JEG-3) | Potency (OV90) | Potency (PA-1)

CN1CCCC1Cc1c[nH]c2ccc(CCS(=O)(=O)c3ccccc3)cc12 (configuration not stated)
inactive: outcome (CRL-7250) | outcome (HaCat [1]) | max response (KB-3-1) 7.71% | outcome (NIH3T3 [2]) | outcome (HACAT [3]) | outcome (NIH3T3 [4]) | Potency (C33A) | Potency (CAOV3) | outcome (CASKI) | Potency (Es-2) | Potency (HeLa) | Potency (Hek293T) | Potency (JEG-3) | Potency (OV90) | Potency (PA-1)

C=C(C)[C@@H]1CC[C@]2(C)CC[C@]3(C)C(CCC4[C@@]5(C)CC[C@H](O)C(C)(C)C5CC[C@]43C)C12 (some centres not stated)
inactive: outcome (CRL-7250) | outcome (HaCat [1]) | outcome (KB-3-1) | max response (NIH3T3 [2]) 2.33% | outcome (HACAT [3]) inactive [at 17.4 µM] | Potency (C33A) | Potency (CAOV3) | outcome (CASKI) | Potency (Es-2) | Potency (HeLa) | Potency (Hek293T) | Potency (JEG-3) | Potency (OV90) | Potency (PA-1)

CC1=CCC[C@@H]2[C@@](C)(CCc3ccoc3)[C@H](C(=O)O)CC[C@@]12C
inactive: max response (CRL-7250) -0.266% | outcome (HaCat [1]) | max response (KB-3-1) -0.465% | max response (NIH3T3 [2]) -9.18% | outcome (HACAT [3]) | Potency (C33A) | Potency (CAOV3) | outcome (CASKI) | Potency (Es-2) | Potency (HeLa) | Potency (Hek293T) | Potency (JEG-3) | Potency (OV90) | Potency (PA-1)

CC1=C(C(=O)OC2OC(COC3OC(CO)C(O)C(O)C3O)C(O)C(O)C2O)C(C)(C)CCC1 (configuration not stated)
inactive: max response (CRL-7250) -6.15% | outcome (HaCat [1]) | outcome (KB-3-1) | max response (NIH3T3 [2]) 0.403% | outcome (HACAT [3]) inactive [at 17.4 µM] | Potency (C33A) | Potency (CAOV3) | outcome (CASKI) | Potency (Es-2) | Potency (HeLa) | Potency (Hek293T) | Potency (JEG-3) | Potency (OV90) | Potency (PA-1)

COC(=O)C1=COC(O[C@@H]2O[C@H](CO)[C@@H](O)[C@H](O)[C@H]2O)C2C(C)C(=O)CC12 (some centres not stated)
inactive: max response (CRL-7250) -2.22% | max response (HaCat [1]) -11.3% | max response (KB-3-1) 2.31% | outcome (NIH3T3 [2]) | outcome (NIH3T3 [4]) | Potency (C33A) | Potency (CAOV3) | outcome (CASKI) | Potency (Es-2) | Potency (HeLa) | Potency (Hek293T) | Potency (JEG-3) | Potency (OV90) | Potency (PA-1)
